Here are results for 20 compounds from PubChem BioAssay (NCI).

“And” between values parts separate entries of the source, which are not always exact repeats. Equal values may be shown once. About 79,000 compounds went through this panel and 15% of them were active in at least one assay; those are over-represented in the sample as a whole. Values without a mark were called inactive. The source made the active and inactive calls. Cut-off read from the data, not from the text of the source: active = growth inhibition above about 70%; inactive = the rest.

The nature of experiment [1]: NCI Yeast Anticancer Drug Screen. Data for the rad50 strain (AID 155).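 Note: 0% = growth of vehicle-only cultures of the same strain.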 Particulars: S. cerevisiae rad50 strain growth inhibition, hits give high values; at 50.0 µM unless noted. In a few lines: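 Cells are treated with compound, grown, and their growth is then scored against vehicle-only cultures of the same repair-deficient yeast strain.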
A short description of experiment [2]: NCI Yeast Anticancer Drug Screen. Data for the mec2-1 strain (AID 157). The conditions noted are these: S. cerevisiae mec2-1 strain, hits give high values; at 50.0 µM unless noted. In a few lines: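 Test agents were screened against the mec2-1 yeast strain, with defined DNA repair or cell cycle alteration. Growth was scored as inhibition against vehicle-only controls.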

A short description of experiment [3]: NCI Yeast Anticancer Drug Screen. Data for the sgs1 mgt1 strain (AID 161).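 Note: 0% = growth of cultures given vehicle only.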 The conditions noted are these: S. cerevisiae sgs1 mgt1 strain, hits give high values; at 50.0 µM unless noted. In a few lines: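 Genetically altered yeast, compound exposure, growth inhibition relative to vehicle.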
Experiment [4] is described as follows: NCI Yeast Anticancer Drug Screen. Data for the cln2 rad14 strain (AID 165).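 Note: 0% = growth equal to vehicle treated cultures.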 The conditions noted are these: S. cerevisiae cln2 rad14 strain, hits give high values; at 50.0 µM unless noted. In a few lines:
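Growth of compound-exposed yeast (cln2 rad14 genotype) measured and expressed as inhibition relative to vehicle.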

The nature of experiment [5]: NCI Yeast Anticancer Drug Screen. Data for the bub3 strain (AID 167). The conditions noted are these: S. cerevisiae bub3 mutant strain, hits give high values; at 50.0 µM unless noted. In a few lines:
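Part of a panel of yeast mutants defective in DNA damage repair or cell cycle regulation. Each strain is grown with compound, and inhibition is calculated relative to solvent-treated cultures.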

A short description of experiment [6]: NCI Yeast Anticancer Drug Screen. Data for the mlh1 rad18 strain (AID 175). The conditions noted are these: S. cerevisiae mlh1 rad18 strain growth inhibition, hits give high values; at 50.0 µM unless noted. In a few lines:
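In this whole-cell yeast screen, a strain with altered DNA damage repair is challenged with compound, and its growth is measured against matched vehicle-treated controls.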

Turning to `COc1cc(C)c(O)c(C(=O)O)c1`, the growth inhibition was -3.7% in experiment [1]; -7.65% in experiment [2]; 2.25% in experiment [3]; 0.05% in experiment [4]; -1.45% in experiment [5]; -4.25% in experiment [6].
For the compound `CN1C(=O)N(c2cc(Cl)cc(Cl)c2)C(=N)C1=S`, the growth inhibition in experiment [1] was 7.1%; in experiment [2], 1.75%; in experiment [3], 17.6%; in experiment [4] it was -3.1%; in experiment [5], 32.5%; in experiment [6], 37.5%.
For `COc1ccc2nc3cc(Cl)ccc3c(Nc3ccccc3-c3ccccc3Nc3c4ccc(Cl)cc4nc4ccc(OC)cc34)c2c1`, the growth inhibition in experiment [1] was 6.85%; in experiment [2], -8.75%; in experiment [3], -18.1%; in experiment [4], 17.5%; in experiment [5], 2.1%; in experiment [6] it was -27.8%.
`O=C(CO)C(O)C(O)C(O)C(O)CO` (stereo not given): the growth inhibition is 19.2% and -6.1% in experiment [1]; 4.7% and 1.6% in experiment [2]; 20.3% and 3.4% in experiment [3]; -1.1% and -1.05% in experiment [4]; 32.5% and -3.2% in experiment [5]; 20.9% and 5.8% in experiment [6].
`CC1OC(n2cnc3c(NC(=O)c4ccccc4)ncnc32)C(O)C2OC12` (stereo not given): the growth inhibition in experiment [1] was -1.15%; in experiment [2], -3.05%; in experiment [3], 8.75%; in experiment [4], 13.4%; in experiment [5], 2.95%; in experiment [6], 14.8%.
On to `N#Cc1nc(C2CC2)oc1N`, for which the growth inhibition in experiment [1] is -18.7%; in experiment [2], -2.65%; in experiment [3], -22.9%; in experiment [4], 0.35%; in experiment [5] it was -25.2%; in experiment [6], 1.65%.
As to `Cc1ccc(N=Nc2ccc(C)cc2NC(=O)c2cccc3ccccc23)cc1`, the growth inhibition was -12.6% in experiment [1]; -8% in experiment [2]; -12.2% in experiment [3]; -90.5% in experiment [4]; -1.95% in experiment [5]; -2.7% in experiment [6].
For `COc1ccc(/C=C/c2ccc(OC)cc2)cc1`, the growth inhibition in experiment [1] was 13.3%; in experiment [2] it was -8.1%; in experiment [3], 0.6%; in experiment [4], -13.4%; in experiment [5], 8.7%; in experiment [6], 5.8%.
Turning to `CC(C)(C)c1ccncc1`, the growth inhibition was 8.45% in experiment [1]; 16.1% in experiment [2]; -16.4% in experiment [3]; -10.2% in experiment [4]; 5.15% in experiment [5]; -4.65% in experiment [6].
With `O=C1/C(=C/c2cccnc2)SC(=S)N1Cc1ccco1`, the growth inhibition is 2.7% in experiment [1]; -21.1% in experiment [2]; -8.85% in experiment [3]; 40% in experiment [4]; -6.45% in experiment [5]; 1.45% in experiment [6].
For the compound `COc1ccc(/C=N/NC(=O)c2sc(=S)n(-c3ccccc3)c2N)cc1`, the growth inhibition in experiment [1] was 2.9%; in experiment [2], -0.45%; in experiment [3], -40.1%; in experiment [4] it was -16.9%; in experiment [5] it was -17.1%; in experiment [6], -7.5%.
For `NCC(=O)c1ccc(CCC(=O)O)cc1`, the growth inhibition in experiment [1] is 3.1%; in experiment [2], -0.25%; in experiment [3], -0.75%; in experiment [4], 0.25%; in experiment [5] it was 6.3%; in experiment [6] it was 2.6%.
Turning to `CC(O)(c1ccccc1)c1ccccc1`, the growth inhibition is -13.3% in experiment [1]; -1.75% in experiment [2]; -25.6% in experiment [3]; -16.8% in experiment [4]; -2.3% in experiment [5]; -33.3% in experiment [6].
For the compound `Cc1ccc(-c2c(C)c(-c3ccccc3)c(-c3ccccc3)c(C)c2-c2ccccc2)cc1C`, the growth inhibition in experiment [1] was 63.3%; in experiment [2], 77.3% (active); in experiment [3], 25.8%; in experiment [4], 82% (active); in experiment [5], 97.5% (active); in experiment [6], 65%.
As to `O=c1[nH][nH]c(=O)c2c([N+](=O)[O-])cccc12`, the growth inhibition in experiment [1] is -17.6%; in experiment [2], -8.6%; in experiment [3] it was -3.8%; in experiment [4], -37.5%; in experiment [5] it was 0.35%; in experiment [6], -0.35%.
As for `CC(CC(=O)Nc1ccccc1CC(c1c[nH]c2ccccc12)c1c[nH]c2ccccc12)C(=O)O` (stereo not given), the growth inhibition in experiment [1] is 0.6%; in experiment [2], -14.2%; in experiment [3], 3.4%; in experiment [4], -12.9%; in experiment [5], 6.7%; in experiment [6], 17.5%.
`CC(=O)NC(CCC(=O)O)C(=O)O` (stereo not given): the growth inhibition in experiment [1] was -0.55%; in experiment [2], -14.9%; in experiment [3], -7.15%; in experiment [4], -6.2%; in experiment [5] it was -20.1%; in experiment [6], -1.6%.
`C=CCN(N=O)C(=O)N(CCCCC(NC(C)=O)C(=O)NCc1ccccc1)Cc1ccccc1` (stereo not given): the growth inhibition was -0.95% in experiment [1]; -13.1% in experiment [2]; -21.4% in experiment [3]; -26.5% in experiment [4]; -22.3% in experiment [5]; -17.1% in experiment [6].
With `CCS(=O)(=O)/C=C/c1cccs1`, the growth inhibition in experiment [1] was -9.1%; in experiment [2], -7.95%; in experiment [3], -8.65%; in experiment [4], -47.6%; in experiment [5], 4.8%; in experiment [6], -17.6%.
As for `C1=NC(c2ccccc2)=CN(C2CCCCCCCCCCC2)C1(c1ccccc1)C1CCCCCCCCCCC1` (stereo not given), the growth inhibition in experiment [1] was -18.2%; in experiment [2] it was -8.55%; in experiment [3], -12%; in experiment [4], -19.4%; in experiment [5], 12.3%; in experiment [6], 13.2%.
